Reference: PubChem BioAssay (NCATS)
Results filed as inconclusive are left out. Entries that show only a call come without a potency. Values without a mark were called inactive. The source made the active and inactive calls. The call rests on the fitted dose curve; in most records, active means well fitted curve in the direction sought with a large enough effect; inconclusive means small, poorly fitted or top-dose-only effect, or another doubt; inactive means no such curve, though single readings can be large; an effect the other way counts as inactive or inconclusive.

Key:
[1] = Viability qHTS for spleen associated tyrosine kinase inhibitor (SYKi) drug resistant MV4-11 cells (AID 1963824); further: nearly all actives have a fitted effect of over 35% in size; further: potency means the concentration at half of the fitted maximal effect
Procedure, shortened: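 SYK inhibitor-resistant MV4-11 AML cells, 500 per well, added to predispensed compounds and incubated 72 hr at 37 C, 5% CO2. Viability measured by CellTiter-Glo luminescence after 10 min at room temperature.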

[2] = Cellular viability qHTS for adrenocortical cancer (ACC) cell line SW-13 (AID 1963989); conditions: SW-13 ACC cells viability, CellTiter-Glo, 48 h; activity (max response): hits give low values;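 further: cells grown in serum-free medium with ITS supplement; nearly all actives have a fitted effect of over 65% in size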
Procedure, shortened: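 SW-13 cells in ITS-supplemented serum-free DMEM were plated overnight, then exposed for 48 h at 37C to compound titrations (up to 46 uM final). Viability was read by CellTiter-Glo luminescence; four-parameter logistic fits gave IC50 and efficacy.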

[3] = Cellular viability qHTS for adrenocortical cancer (ACC) cell line NCI-H295R (AID 1963990); further: nearly all actives have a fitted effect of over 60% in size; further: potency means the concentration at half of the fitted maximal effect
Procedure, shortened: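 Luminescent ATP read-out (CellTiter-Glo, 20 min RT) after 48 h drug exposure of NCI-H295R cells; a titration up to 46 uM final. Data normalized to doxorubicin (100% inhibition) and DMSO (0%); 4-parameter fit gives IC50, max response.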

In the case of `CN(C)CCc1c[nH]c2cccc(OP(=O)(O)O)c12`, the Potency [1] is reported as “inactive”, the activity (max response) [2] is reported as -5.41% and the Potency [3] is reported as “inactive”.

With `CN(C)C(=S)SSC(=S)N(C)C` the Potency [1] was 4.73 µM (active) and the Potency [3] was 25.9 µM (active).

For `CC(C)NCC(O)c1ccccc1Cl` (stereo not given), the Potency [1] was “inactive”, the activity (max response) [2] was 5.55% and the Potency [3] was “inactive”.

With `c1ccc2c(c1)OCC(C1=NCCN1)O2` (stereo not given) the Potency [1] was “inactive” and the Potency [3] was 13 µM (active).
